Data: PubChem BioAssay AID1159580 (chemical genetic matrix, 2015)
The campaign covered roughly 5,500 compounds. About 2,000 (36%) were called active. About 18% were inconclusive and are not listed. No stated cut-off is given here; in the data, active means normalized growth mostly below about 0.91 (no sharp cut-off); inconclusive means no clear call, values can overlap the other calls; inactive means mostly above about 0.92. This is one part of the list.

Test: chemical genetic growth profiling, strain panel (AID 1159580);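 further: tested at 20 µM; growth read once vehicle control cultures reached saturation at 30 °C; 1 = growth at the plate median or of vehicle wells; lower values mean less growth of the strain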
Conditions: growth OD

Measured: normalized growth

NC(=O)c1ncn([C@@H]2O[C@H](CO)[C@@H](O)[C@H]2O)c1O
inactive: S. cerevisiae deletion strains, locus YAL013W, strain DEP1, hits give low values 1 | S. cerevisiae deletion strains, locus YBR021W, strain FUR4, hits give low values 1.02 | S. cerevisiae deletion strains, locus YBR229C, strain ROT2, hits give low values 1.01 | S. cerevisiae deletion strains, locus YCL029C, strain bik1, hits give low values 1.01 | S. cerevisiae deletion strains, locus YDL035C, strain GPR1, hits give low values 1.02 | S. cerevisiae deletion strains, locus YDL074C, strain BRE1, hits give low values 0.978 | S. cerevisiae deletion strains, locus YDL101C, strain DUN1, hits give low values 1 | S. cerevisiae deletion strains, locus YDL134C, strain PPH21, hits give low values 1 | S. cerevisiae deletion strains, locus YDL185W, strain tfp1, hits give low values 1.01 | S. cerevisiae deletion strains, locus YDL192W, strain arf1, hits give low values 1.01 | S. cerevisiae deletion strains, locus YDR101C, strain arx1, hits give low values 1.01 | S. cerevisiae deletion strains, locus YDR150W, strain NUM1, hits give low values 0.997 | S. cerevisiae deletion strains, locus YDR162C, strain NBP2, hits give low values 0.983 | S. cerevisiae deletion strains, locus YDR318W, strain mcm21, hits give low values 1.03 | S. cerevisiae deletion strains, locus YDR388W, hits give low values 1 | S. cerevisiae deletion strains, locus YDR502C, strain sam2, hits give low values 0.999 | S. cerevisiae deletion strains, locus YEL061C, strain CIN8, hits give low values 1 | S. cerevisiae deletion strains, locus YER110C, hits give low values 1.01 | S. cerevisiae deletion strains, locus YER155C, strain BEM2, hits give low values 1 | S. cerevisiae deletion strains, locus YER167W, strain BCK2, hits give low values 1.03 | S. cerevisiae deletion strains, locus YGL078C, strain dbp3, hits give low values 0.984 | S. cerevisiae deletion strains, locus YGL086W, strain mad1, hits give low values 1.02 | S. cerevisiae deletion strains, locus YGL248W, strain PDE1, hits give low values 1.01 | S. cerevisiae deletion strains, locus YGR078C, strain PAC10, hits give low values 1 | S. cerevisiae deletion strains, locus YGR135W, strain pre9, hits give low values 0.988 | S. cerevisiae deletion strains, locus YGR229C, strain SMI1, hits give low values 0.981 | S. cerevisiae deletion strains, locus YGR252W, strain gcn5, hits give low values 1.01 | S. cerevisiae deletion strains, locus YHR030C, strain SLT2, hits give low values 1.01 | S. cerevisiae deletion strains, locus YHR079C, strain IRE1 (second series), hits give low values 1.02 | S. cerevisiae deletion strains, locus YHR094C, strain hxt1, hits give low values 1.01 | S. cerevisiae deletion strains, locus YHR129C, strain ARP1, hits give low values 1.01 | S. cerevisiae deletion strains, locus YHR200W, strain rpn10, hits give low values 1.01 | S. cerevisiae deletion strains, locus YIL066C, strain RNR3, hits give low values 1.01 | S. cerevisiae deletion strains, locus YIL073C, strain SPO22, hits give low values 1.07 | S. cerevisiae deletion strains, locus YIL125W, strain kgd1, hits give low values 1 | S. cerevisiae deletion strains, locus YIR030C, strain dcg1, hits give low values 1.02 | S. cerevisiae deletion strains, locus YJL095W, strain BCK1, hits give low values 0.994 | S. cerevisiae deletion strains, locus YJL134W, strain LCB3, hits give low values 1.01 | S. cerevisiae deletion strains, locus YJL168C, strain set2, hits give low values 1.01 | S. cerevisiae deletion strains, locus YJL187C, strain SWE1 (second series), hits give low values 0.998 | S. cerevisiae deletion strains, locus YJR043C, strain POL32, hits give low values 1.04 | S. cerevisiae deletion strains, locus YJR075W, strain HOC1, hits give low values 0.974 | S. cerevisiae deletion strains, locus YKL009W, strain mrt4, hits give low values 0.996 | S. cerevisiae deletion strains, locus YKL068W, hits give low values 0.995 | S. cerevisiae deletion strains, locus YKL085W, strain MDH1 (second series), hits give low values 1 | S. cerevisiae deletion strains, locus YKL085W, strain MDH1, hits give low values 1 | S. cerevisiae deletion strains, locus YKL190W, strain CNB1, hits give low values 1.01 | S. cerevisiae deletion strains, locus YKR001C, strain vps1, hits give low values 1.02 | S. cerevisiae deletion strains, locus YLR039C, strain RIC1, hits give low values 1.04 | S. cerevisiae deletion strains, locus YLR058C, strain SHM2, hits give low values 1.01 | S. cerevisiae deletion strains, locus YLR102C, strain apc9, hits give low values 1.02 | S. cerevisiae deletion strains, locus YLR262C, strain YPT6, hits give low values 0.988 | S. cerevisiae deletion strains, locus YLR268W, strain sec22, hits give low values 0.988 | S. cerevisiae deletion strains, locus YLR330W, strain CHS5, hits give low values 1 | S. cerevisiae deletion strains, locus YLR342W, strain FKS1 (second series), hits give low values 1.07 | S. cerevisiae deletion strains, locus YLR371W, strain rom2, hits give low values 1.02 | S. cerevisiae deletion strains, locus YLR418C, strain cdc73, hits give low values 0.979 | S. cerevisiae deletion strains, locus YML016C, strain PPZ1, hits give low values 1 | S. cerevisiae deletion strains, locus YML032C, strain rad52, hits give low values 1.03 | S. cerevisiae deletion strains, locus YML124C, strain tub3, hits give low values 1.01 | S. cerevisiae deletion strains, locus YMR078C, strain ctf18, hits give low values 1.02 | S. cerevisiae deletion strains, locus YMR223W, strain ubp8, hits give low values 1.03 | S. cerevisiae deletion strains, locus YMR263W, strain SAP30, hits give low values 0.991 | S. cerevisiae deletion strains, locus YMR307W, strain GAS1, hits give low values 1.05 | S. cerevisiae deletion strains, locus YNL067W, strain RPL9B, hits give low values 0.988 | S. cerevisiae deletion strains, locus YNL128W, strain TEP1, hits give low values 0.977 | S. cerevisiae deletion strains, locus YNL153C, strain GIM3, hits give low values 0.995 | S. cerevisiae deletion strains, locus YNL233W, strain BNI4, hits give low values 0.99 | S. cerevisiae deletion strains, locus YNL250W, strain rad50, hits give low values 1.01 | S. cerevisiae deletion strains, locus YNL271C, strain bni1, hits give low values 1.01 | S. cerevisiae deletion strains, locus YNL298W, strain CLA4, hits give low values 1.02 | S. cerevisiae deletion strains, locus YNL307C, strain MCK1, hits give low values 1.05 | S. cerevisiae deletion strains, locus YNL322C, strain KRE1, hits give low values 1.01 | S. cerevisiae deletion strains, locus YNR052C, strain pop2, hits give low values 1.02 | S. cerevisiae deletion strains, locus YOL006C, strain TOP1, hits give low values 1.06 | S. cerevisiae deletion strains, locus YOL012C, strain htz1 0.852 | S. cerevisiae deletion strains, locus YOL147C, strain pex11, hits give low values 0.999 | S. cerevisiae deletion strains, locus YOR061W, strain CKA2, hits give low values 1 | S. cerevisiae deletion strains, locus YOR069W, strain VPS5, hits give low values 1.01 | S. cerevisiae deletion strains, locus YOR136W, strain idh2, hits give low values 1.02 | S. cerevisiae deletion strains, locus YOR144C, strain elg1, hits give low values 1 | S. cerevisiae deletion strains, locus YOR184W, strain ser1, hits give low values 1.06 | S. cerevisiae deletion strains, locus YOR316C, strain cot1, hits give low values 1.01 | S. cerevisiae deletion strains, locus YPL055C, strain LGE1, hits give low values 0.946 | S. cerevisiae deletion strains, locus YPL241C, strain CIN2, hits give low values 1 | S. cerevisiae deletion strains, locus YPR119W, strain clb2, hits give low values 1.01 | S. cerevisiae deletion strains, locus YPR141C, strain kar3, hits give low values 1.01 | S. cerevisiae deletion strains, locus YPR163C, strain tif3, hits give low values 1.01 | S. cerevisiae deletion strains, locus YPR167C, strain met16, hits give low values 1.01 | S. cerevisiae deletion strains, strain wtn01, hits give low values 0.997 | S. cerevisiae strains, strain wild type, hits give low values 1.02
